These results are taken from paper PMC4552634, “A New Set of Chemical Starting Points with Plasmodium falciparum Transmission-Blocking Potential for Antimalarial Drug Discovery” (PLoS ONE, 2015).

The campaign covered roughly 13,000 compounds. About 3,200 (25%) showed an effect of 50% or more. Some of the results follow.

This test has as its system P. falciparum stage V gametocytes. More on the design: BacTiter-Glo ATP luminescence viability of purified stage V gametocytes in 384-well plates, per cent inhibition versus DMSO. The conditions noted are these: 48 h, 5 µM; inhibitor.
What is called % Inhibition is the change of the read-out against control, counted positive when it falls. Consider `CCCCCC(C)C(C)c1cc(O)c2c(c1)OC(C)(C)CC2c1cc[n+]([O-])cc1` (centres unmarked) [TCMDC-131347], for which the “% Inhibition” value is given as 15.63%.

As for `Clc1ccc2c(NN=Cc3cccnc3)ccnc2c1` [TCMDC-123968], the “% Inhibition” value is -19.33%.

For `O=C(Nc1cccc(C(F)(F)F)c1)c1cccc2[nH]c(C(F)(F)F)nc12` [TCMDC-141579], the “% Inhibition” value was found to be 65%.

On to `CC[C@H]1CN2CC[C@@H]1C[C@@H]2[C@@H](O)c1cc(-c2ccc(F)cc2)nc2ccc(OC)cc12` [TCMDC-141379], for which the “% Inhibition” value stood at 96.07%.

Regarding `O=C(NCCCN1CCC(N2CCCCC2)CC1)c1ccc(N2CCOc3ccccc32)s1` [TCMDC-125271], the “% Inhibition” value is listed as 84.69%.

For the compound `c1ccc2c(c1)CN(CC1CCOCC1)CC1(CCN(Cc3c[nH]c4cnccc34)CC1)O2` [TCMDC-133380], the “% Inhibition” value is reported as 13.86%.

Turning to `CCNc1cc(C(=O)N[C@@H](Cc2ccccc2)[C@H](O)CNCc2ccc3c(c2)OCCO3)cc(N2CCCCS2(=O)=O)c1` [TCMDC-135189], the “% Inhibition” value is on record as -0.5627%.

For `CN1CCN(c2cc3c(cc2Cl)CCN3C(=O)Cc2ccc(Cl)c(NC(=O)Nc3cccc([N+](=O)[O-])c3)c2)CC1` [TCMDC-139473], the “% Inhibition” value was -0.749%.

For `O=C(Nc1ccc(C(F)(F)F)cc1)c1ccc(S(=O)(=O)NC2CCN(CC3CCCCC3)C2)cc1` (centres unmarked) [TCMDC-133674], the “% Inhibition” value is given as -14.42%.

Consider `Cc1[nH]c2cc(Cl)ccc2c1C1=CCN(CCN2CCOc3c(Br)cccc3C2=O)CC1` [TCMDC-140966], for which the “% Inhibition” value is listed as -20.54%.

As to `NCCCNc1ccnc2cc(Cl)ccc12` [TCMDC-123921], the “% Inhibition” value is on record as 17.37%.

As for `NCC1CCCN1Cc1ccc(-c2ccc(-c3nc4ccccc4[nH]3)s2)cc1` (centres unmarked) [TCMDC-132988], the “% Inhibition” value came out at 37.26%.

For `COc1nc2c(CCN3CCC(NCc4ccc5c(n4)NC(=O)CO5)CC3)c(Cl)cnc2cc1F` [TCMDC-135766], the “% Inhibition” value is on record as -7.442%.

For the compound `Cc1cccc2nc(-c3ccc(-c4cccc(NC(=O)C(C)CN5CCN(C)CC5)c4)s3)[nH]c12` (stereo not drawn) [TCMDC-137155], the “% Inhibition” value is listed as -49.23%.

As to `CCOC(=O)c1[nH]c(-c2cc(Cl)nc(Cl)c2)nc1NC(=S)NCCCN1CCOCC1` [TCMDC-138898], the “% Inhibition” value was -1.969%.

For `O=C(NCC1CCN(Cc2ccsc2)C1)c1cc(-c2cccc(C(F)(F)F)c2)cs1.O=C(O)C(F)(F)F` (centres unmarked) [TCMDC-134478], the “% Inhibition” value is recorded as -49.55%.

Turning to `Cn1nc(-c2ccc(NC(=O)Nc3cc(C(F)(F)F)ccc3F)c(F)c2)c2cnc(NCCCn3ccnc3)nc21` [TCMDC-141612], the “% Inhibition” value is given as 3.105%.

For the compound `Cc1nc(-c2cccc(C(=O)N(Cc3cncn3Cc3cccc(C(F)(F)F)c3)CC3CC3)c2)cs1` [TCMDC-132462], the “% Inhibition” value worked out at -20.16%.

For `NC(=O)C1CCN(Cc2ccc(-c3ccc(-c4nc5cc(C(F)(F)F)ccc5[nH]4)cc3)cc2)CC1.O=C(O)C(F)(F)F` [TCMDC-132692], the “% Inhibition” value came out at -81.89%.

For the compound `COc1cc(CN2CCN(c3ccnc(N(C)C4CCN(C)CC4)n3)CC2)cc(Cl)c1O` [TCMDC-125096], the “% Inhibition” value is reported as -14.35%.

With `Cc1ccc(NC(=O)Nc2ccc(Cl)cc2)cc1-c1ccc(C(=O)Nc2ccncc2)cc1` [TCMDC-133702], the “% Inhibition” value is listed as -59.17%.

Turning to `Fc1ccc(-c2cncc(-c3ccc(F)cc3)n2)cc1` [TCMDC-137988], the “% Inhibition” value is -9.929%.

As to `COc1ccc(NC2=C(c3ccccc3)C(=O)c3ccccc32)cn1` [TCMDC-125501], the “% Inhibition” value is on record as 36.53%.

Consider `COc1ccc(CCNCCCCCNCCCc2ccc(Cl)cc2)cc1OC` [TCMDC-131278], for which the “% Inhibition” value is 107.5%.

Regarding `CCN(CCCN1CCCCC1)c1cc(C)nc(Nc2cc(Cl)ccc2C)n1` [TCMDC-132446], the “% Inhibition” value was found to be 50.43%.

Turning to `CS(=O)(=O)c1cccc(-c2cnc(N)c3cc(-c4ccc5c(c4)OCO5)ccc23)c1` [TCMDC-134515], the “% Inhibition” value is -1.728%.

Consider `O=C(/C=C/c1ccc(Cl)c(Cl)c1)NCCCCCN1CCCN(C(=O)Nc2cccc(F)c2)CC1` [TCMDC-135745], for which the “% Inhibition” value is reported as -38.92%.

For `CCCCN(CCCC)CCCN(CCCN(CCCC)CCCC)c1cc(C)nc(Nc2ccc(Br)cc2)n1` [TCMDC-138004], the “% Inhibition” value is 92.54%.

With `O=C(Cn1c(CCc2cccc(F)c2F)cc(=O)c2ccccc21)N(Cc1ccc(-c2ccc(C(F)(F)F)cc2)cc1)C1CCN(CCO)CC1` [TCMDC-141226], the “% Inhibition” value is reported as 84.4%.

On to `O=C(C=Cc1ccc(-c2ccccc2)cc1)N1CCC(CCN2CCC(c3c[nH]c4ccccc34)CC2)CC1` [TCMDC-139941], for which the “% Inhibition” value was determined as 105.7%.

As to `COc1ccc(-c2ccc(NC(=O)c3cccc(C#N)c3)cc2)cc1CN1CCNCC1` [TCMDC-132530], the “% Inhibition” value turned out to be -2.653%.

Take `COc1ccc(-c2cccc(NC(=O)c3ccc(Cl)cc3)c2)cc1CN1CCCN(C)CC1` [TCMDC-132602]: the “% Inhibition” value worked out at -35%.

For the compound `COc1ccc(-n2c(=O)c3c(n4c(SC(C)C)nnc24)-c2ccccc2CC32CCCCC2)cc1` [TCMDC-125706], the “% Inhibition” value is given as 19.59%.

For the compound `Cc1ccc(/C=C/C(=O)N2CCC(CCN3CCC(c4c[nH]c5ccccc45)CC3)CC2)cc1C` [TCMDC-139762], the “% Inhibition” value is on record as 46.51%.

As for `CS(=O)(=O)Nc1cccc(-c2cnc3[nH]cc(-c4ccc(CN)cc4)c3c2)c1` [TCMDC-136218], the “% Inhibition” value is 33.32%.

In the case of `O=S(=O)(Nc1cccc(CCN2CCC(N3CCCCC3)CC2)c1)c1ccc(Oc2ccccc2)cc1` [TCMDC-134072], the “% Inhibition” value is listed as 70.07%.

As to `COc1cccc(CN2CCN(C(c3ccccc3)c3ccccc3)CC2)c1O` [TCMDC-125556], the “% Inhibition” value was -14.13%.

Take `CCN(CC)CCN(Cc1ccc(-c2ccc(C(F)(F)F)cc2)cc1)C(=O)Cn1c(CCc2cc(F)cc(F)c2)nc(=O)c2ccccc21` [TCMDC-140956]: the “% Inhibition” value is reported as 70.83%.

Take `COc1ccccc1N1CCN(CCCCNC(=O)c2ccc(NC(=O)c3ccc4ccccc4c3)cc2)CC1` [TCMDC-138109]: the “% Inhibition” value is -15.04%.

As to `CCCCc1ccc(Cc2cnc3nc(N)nc(N)c3c2C)cc1` [TCMDC-138045], the “% Inhibition” value is listed as -16.41%.

Consider `CN(C)CCCOc1ccc(CN2CC[C@H](NC(=O)c3ccc(Cl)c(Cl)c3)C2)cc1Br` [TCMDC-140283], for which the “% Inhibition” value turned out to be 16.89%.

`COc1cccc(OC)c1C(=O)N1CCC2(CC1)C(=O)N(CC(=O)NC1CCCCC1)CN2c1ccccc1` [TCMDC-125168]: the “% Inhibition” value is given as -28.41%.

In the case of `CN1CC=C(c2c[nH]c3ccc(Br)cc23)CC1` [TCMDC-139098], the “% Inhibition” value is given as -11.28%.

`CN(C)CCN(C)Cc1ccc(-c2cccc(NC(=O)c3ccc(Cl)cc3)c2)cc1` [TCMDC-132631]: the “% Inhibition” value is reported as 0.8563%.
